# Where two headings read alike, the source gives them in different places.
# Key:
# Settings in all cases: n = 1
# PIM1 = system: PIM1
# PIM2 = system: PIM2
# PIM3 = system: PIM3
# PIP5K1A = system: PIP5K1A
# PIP5K1C = system: PIP5K1C
# PIP5K2B = system: PIP5K2B
# PIP5K2C = system: T1, PIP5K2C
# T1 construct: gene PIP4K2C
# PKAC-alpha = system: T2, PKAC-alpha
# T2 construct: gene PRKACA
# PKAC-beta = system: T3, PKAC-beta
# T3 construct: gene PRKACB
# PKMYT1 = system: PKMYT1
# PKN1 = system: PKN1
# PKN2 = system: PKN2
# PLK1 = system: PLK1
# PLK2 = system: PLK2
# PLK3 = system: PLK3
# PLK4 = system: PLK4
# PRKCD = system: PRKCD
# PRKCE = system: PRKCE
# PRKCH = system: PRKCH
# PRKCI = system: PRKCI
# [1] = concentration: 1 μM, replicates: in singlicate
# 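Also: KINOMEscan kinase panel screen.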
smiles,measurement,setting,value
Cl.O=C(Nc1cccc(-c2nn3ncccc3c2-c2ccnc(Nc3cccnc3)n2)c1)c1c(F)cccc1F [GSK312879],%Inh,PIM1; [1],11%
same,%Inh,PIM2; [1],0%
same,%Inh,PIM3; [1],0%
same,%Inh,PIP5K1A; [1],2%
same,%Inh,PIP5K1C; [1],11%
same,%Inh,PIP5K2B; [1],4%
same,%Inh,PIP5K2C; [1],0%
same,%Inh,PKAC-alpha; [1],14%
same,%Inh,PKAC-beta; [1],19%
same,%Inh,PKMYT1; [1],20%
same,%Inh,PKN1; [1],45%
same,%Inh,PKN2; [1],0%
same,%Inh,PLK1; [1],0%
same,%Inh,PLK2; [1],0%
same,%Inh,PLK3; [1],0%
same,%Inh,PLK4; [1],0%
same,%Inh,PRKCD; [1],0%
same,%Inh,PRKCE; [1],5%
same,%Inh,PRKCH; [1],16%
same,%Inh,PRKCI; [1],0%
Nc1nc(-c2nccs2)c(-c2ccnc3ccccc23)s1 [GW693542],%Inh,PIM1; [1],9%
same,%Inh,PIM2; [1],0%
same,%Inh,PIM3; [1],0%
same,%Inh,PIP5K1A; [1],0%
same,%Inh,PIP5K1C; [1],45%
same,%Inh,PIP5K2B; [1],0%
same,%Inh,PIP5K2C; [1],28%
same,%Inh,PKAC-alpha; [1],0%
same,%Inh,PKAC-beta; [1],13%
same,%Inh,PKMYT1; [1],0%
same,%Inh,PKN1; [1],6%
same,%Inh,PKN2; [1],2%
same,%Inh,PLK1; [1],0%
same,%Inh,PLK2; [1],0%
same,%Inh,PLK3; [1],0%
same,%Inh,PLK4; [1],0%
same,%Inh,PRKCD; [1],1%
same,%Inh,PRKCE; [1],8%
same,%Inh,PRKCH; [1],16%
same,%Inh,PRKCI; [1],30%
Cc1csc(-c2nc(Nc3ccncc3)c3ccccc3n2)n1 [GW869640],%Inh,PIM1; [1],31%
same,%Inh,PIM2; [1],0%
same,%Inh,PIM3; [1],17%
same,%Inh,PIP5K1A; [1],0%
same,%Inh,PIP5K1C; [1],29%
same,%Inh,PIP5K2B; [1],2%
same,%Inh,PIP5K2C; [1],2%
same,%Inh,PKAC-alpha; [1],14%
same,%Inh,PKAC-beta; [1],44%
same,%Inh,PKMYT1; [1],16%
same,%Inh,PKN1; [1],0%
same,%Inh,PKN2; [1],23%
same,%Inh,PLK1; [1],51%
same,%Inh,PLK2; [1],40%
same,%Inh,PLK3; [1],31%
same,%Inh,PLK4; [1],24%
same,%Inh,PRKCD; [1],21%
same,%Inh,PRKCE; [1],37%
same,%Inh,PRKCH; [1],0%
same,%Inh,PRKCI; [1],30%
CCn1c(-c2cccnc2O)nc2cnccc21 [SB-736715],%Inh,PIM1; [1],0%
same,%Inh,PIM2; [1],0%
same,%Inh,PIM3; [1],0%
same,%Inh,PIP5K1A; [1],0%
same,%Inh,PIP5K1C; [1],0%
same,%Inh,PIP5K2B; [1],0%
same,%Inh,PIP5K2C; [1],19%
same,%Inh,PKAC-alpha; [1],4%
same,%Inh,PKAC-beta; [1],0%
same,%Inh,PKMYT1; [1],0%
same,%Inh,PKN1; [1],0%
same,%Inh,PKN2; [1],0%
same,%Inh,PLK1; [1],0%
same,%Inh,PLK2; [1],0%
same,%Inh,PLK3; [1],0%
same,%Inh,PLK4; [1],0%
same,%Inh,PRKCD; [1],2%
same,%Inh,PRKCE; [1],3%
same,%Inh,PRKCH; [1],0%
same,%Inh,PRKCI; [1],0%
Cc1c(Cn2ccn3c(=O)cc(N4CCOCC4)nc23)cccc1C(F)(F)F [GSK2289044],%Inh,PIM1; [1],0%
same,%Inh,PIM2; [1],0%
same,%Inh,PIM3; [1],4%
same,%Inh,PIP5K1A; [1],0%
same,%Inh,PIP5K1C; [1],10%
same,%Inh,PIP5K2B; [1],15%
same,%Inh,PIP5K2C; [1],0%
same,%Inh,PKAC-alpha; [1],11%
same,%Inh,PKAC-beta; [1],0%
same,%Inh,PKMYT1; [1],0%
same,%Inh,PKN1; [1],20%
same,%Inh,PKN2; [1],5%
same,%Inh,PLK1; [1],0%
same,%Inh,PLK2; [1],0%
same,%Inh,PLK3; [1],0%
same,%Inh,PLK4; [1],0%
same,%Inh,PRKCD; [1],0%
same,%Inh,PRKCE; [1],0%
same,%Inh,PRKCH; [1],8%
same,%Inh,PRKCI; [1],0%
Fc1cc(Cl)ccc1Nc1ccnc2cc(-c3ccc(CN4CCCCC4)o3)ccc12 [GW560116],%Inh,PIM1; [1],13%
same,%Inh,PIM2; [1],0%
same,%Inh,PIM3; [1],0%
same,%Inh,PIP5K1A; [1],0%
same,%Inh,PIP5K1C; [1],57%
same,%Inh,PIP5K2B; [1],5%
same,%Inh,PIP5K2C; [1],71%
same,%Inh,PKAC-alpha; [1],100%
same,%Inh,PKAC-beta; [1],0%
same,%Inh,PKMYT1; [1],0%
same,%Inh,PKN1; [1],0%
same,%Inh,PKN2; [1],0%
same,%Inh,PLK1; [1],0%
same,%Inh,PLK2; [1],0%
same,%Inh,PLK3; [1],0%
same,%Inh,PLK4; [1],51%
same,%Inh,PRKCD; [1],0%
same,%Inh,PRKCE; [1],5%
same,%Inh,PRKCH; [1],0%
same,%Inh,PRKCI; [1],0%
Cc1ccc(NC(=O)Nc2cccc(C(F)(F)F)c2)cc1 [GSK955403],%Inh,PIM1; 1 µM,5%
same,%Inh,PIM2; 1 µM,15%
same,%Inh,PIM3; 1 µM,21%
same,%Inh,PIP5K1A; 1 µM,0%
same,%Inh,PIP5K1C; 1 µM,0%
same,%Inh,PIP5K2B; 1 µM,0%
same,%Inh,PIP5K2C; 1 µM,0%
same,%Inh,PKAC-alpha; 1 µM,14%
same,%Inh,PKAC-beta; 1 µM,14%
same,%Inh,PKMYT1; 1 µM,0%
same,%Inh,PKN1; 1 µM,16%
same,%Inh,PKN2; 1 µM,0%
same,%Inh,PLK1; 1 µM,0%
same,%Inh,PLK2; 1 µM,0%
same,%Inh,PLK3; 1 µM,0%
same,%Inh,PLK4; 1 µM,9%
same,%Inh,PRKCD; 1 µM,8%
same,%Inh,PRKCE; 1 µM,0%
same,%Inh,PRKCH; 1 µM,0%
same,%Inh,PRKCI; 1 µM,11%

# Reference: paper PMC5540273 (PLoS ONE, 2017)
